Here are results for one sequence from publication PMC7862700, “An all-to-all approach to the identification of sequence-specific readers for epigenetic DNA modifications on cytosine”.

Experiment in all cases: DAPPL (digital affinity profiling via proximity ligation, sequencing); 10 mM Tris-HCl pH 7.5, 50 mM NaCl, 1 mM DTT, 4% glycerol, room temperature, 30 min; GST-TFs on glutathione beads, 16-mer random dsDNA library, 0.1% formaldehyde crosslink after washing; high values mean tight binding
Common to all, as to conditions: protein: recombinant; tags: N-terminal GST; dsDNA, one strand shown

One assay has as its target T1, ERG (Homo sapiens, UniProt P11308 1-479).
T1 sequence: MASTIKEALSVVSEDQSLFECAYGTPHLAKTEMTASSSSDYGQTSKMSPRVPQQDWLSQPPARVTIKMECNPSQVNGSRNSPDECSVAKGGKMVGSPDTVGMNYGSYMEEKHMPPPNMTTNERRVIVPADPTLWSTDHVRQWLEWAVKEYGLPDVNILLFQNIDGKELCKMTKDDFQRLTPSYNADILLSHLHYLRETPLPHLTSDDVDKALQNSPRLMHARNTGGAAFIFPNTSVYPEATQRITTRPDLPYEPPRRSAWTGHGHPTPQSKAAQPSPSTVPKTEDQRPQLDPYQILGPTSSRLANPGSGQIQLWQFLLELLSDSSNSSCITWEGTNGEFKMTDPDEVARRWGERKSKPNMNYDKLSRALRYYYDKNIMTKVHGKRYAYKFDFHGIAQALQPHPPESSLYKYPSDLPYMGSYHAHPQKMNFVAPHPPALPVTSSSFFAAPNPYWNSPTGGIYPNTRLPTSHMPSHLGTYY
In a few lines: (§1)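 Beads coated with glutathione captured GST-fused human transcription factors that had been expressed in yeast, and the factors were then given DNA barcodes and pooled with a tag-only sample. The pools were incubated with 200 nmole of a random double-stranded 16-mer DNA library in Tris/NaCl/DTT/glycerol buffer for 30 min at room temperature, washed, crosslinked with 0.1% formaldehyde and proximity-ligated with BsaI/T4 ligase at 37 °C for 1 h. PCR amplification and Illumina NextSeq500 sequencing came last. Binding signal is each hexamer's read frequency for a factor divided by its frequency for the tag-only sample.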

Another assay addresses ELF1 (Homo sapiens, UniProt P32519 1-619). In a few lines:
as §1

The next assay addresses T2, EHF (Homo sapiens, UniProt Q9NZC4 1-300).
T2 sequence: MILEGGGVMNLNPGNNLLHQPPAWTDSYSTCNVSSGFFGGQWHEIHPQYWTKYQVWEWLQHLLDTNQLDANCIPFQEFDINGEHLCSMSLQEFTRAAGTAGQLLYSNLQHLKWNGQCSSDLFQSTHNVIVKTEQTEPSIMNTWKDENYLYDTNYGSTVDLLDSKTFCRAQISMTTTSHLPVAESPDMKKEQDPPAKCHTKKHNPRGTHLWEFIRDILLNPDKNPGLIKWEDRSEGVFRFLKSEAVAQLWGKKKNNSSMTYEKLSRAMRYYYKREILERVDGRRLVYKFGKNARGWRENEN
In a few lines:
as §1

In the next assay the target is SPI1 (Homo sapiens, UniProt P17947 1-270). Summed up:
as §1

For the next assay, the target named is SPIB (Homo sapiens, UniProt Q01892 1-262). Summed up: as §1
The next assay has as its target T3, FEV (Homo sapiens, UniProt Q99581 1-238).
T3 sequence: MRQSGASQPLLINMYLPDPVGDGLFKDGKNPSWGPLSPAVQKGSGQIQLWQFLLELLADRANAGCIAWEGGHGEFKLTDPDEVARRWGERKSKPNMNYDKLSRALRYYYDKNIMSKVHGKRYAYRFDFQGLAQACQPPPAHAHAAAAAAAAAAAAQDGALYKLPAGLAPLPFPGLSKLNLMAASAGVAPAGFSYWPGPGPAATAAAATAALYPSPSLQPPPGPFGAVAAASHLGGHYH
Summed up: as §1

The target of a further assay is ETV5 (Homo sapiens, UniProt P41161 1-510). Summed up:
as §1

The target in another assay is T4, ELK4 (Homo sapiens, UniProt P28324-2 1-405).
T4 sequence: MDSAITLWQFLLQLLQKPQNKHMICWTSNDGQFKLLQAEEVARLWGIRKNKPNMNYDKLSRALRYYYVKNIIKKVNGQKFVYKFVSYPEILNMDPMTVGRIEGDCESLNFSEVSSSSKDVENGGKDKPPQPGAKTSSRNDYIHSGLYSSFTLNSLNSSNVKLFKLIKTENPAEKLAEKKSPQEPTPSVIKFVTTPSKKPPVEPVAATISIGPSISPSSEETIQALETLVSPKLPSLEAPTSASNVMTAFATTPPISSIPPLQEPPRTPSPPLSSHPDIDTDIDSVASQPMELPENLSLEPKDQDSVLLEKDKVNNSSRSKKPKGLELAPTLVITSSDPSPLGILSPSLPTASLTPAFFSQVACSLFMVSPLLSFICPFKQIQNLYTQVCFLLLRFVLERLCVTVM
In a few lines:
as §1

The next assay addresses T5, ETV2 (Homo sapiens, UniProt O00321 1-342).
T5 sequence: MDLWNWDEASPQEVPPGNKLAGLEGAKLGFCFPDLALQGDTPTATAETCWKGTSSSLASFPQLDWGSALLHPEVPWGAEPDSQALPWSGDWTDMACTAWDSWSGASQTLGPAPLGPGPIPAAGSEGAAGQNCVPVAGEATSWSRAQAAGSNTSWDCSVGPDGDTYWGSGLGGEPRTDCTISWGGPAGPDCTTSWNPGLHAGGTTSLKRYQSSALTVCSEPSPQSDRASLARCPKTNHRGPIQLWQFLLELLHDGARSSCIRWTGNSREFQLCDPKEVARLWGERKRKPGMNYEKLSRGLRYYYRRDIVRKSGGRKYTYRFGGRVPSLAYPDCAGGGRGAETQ
Summed up:
as §1

The target of another assay is T6, ERF (Homo sapiens, UniProt P50548 1-548).
T6 sequence: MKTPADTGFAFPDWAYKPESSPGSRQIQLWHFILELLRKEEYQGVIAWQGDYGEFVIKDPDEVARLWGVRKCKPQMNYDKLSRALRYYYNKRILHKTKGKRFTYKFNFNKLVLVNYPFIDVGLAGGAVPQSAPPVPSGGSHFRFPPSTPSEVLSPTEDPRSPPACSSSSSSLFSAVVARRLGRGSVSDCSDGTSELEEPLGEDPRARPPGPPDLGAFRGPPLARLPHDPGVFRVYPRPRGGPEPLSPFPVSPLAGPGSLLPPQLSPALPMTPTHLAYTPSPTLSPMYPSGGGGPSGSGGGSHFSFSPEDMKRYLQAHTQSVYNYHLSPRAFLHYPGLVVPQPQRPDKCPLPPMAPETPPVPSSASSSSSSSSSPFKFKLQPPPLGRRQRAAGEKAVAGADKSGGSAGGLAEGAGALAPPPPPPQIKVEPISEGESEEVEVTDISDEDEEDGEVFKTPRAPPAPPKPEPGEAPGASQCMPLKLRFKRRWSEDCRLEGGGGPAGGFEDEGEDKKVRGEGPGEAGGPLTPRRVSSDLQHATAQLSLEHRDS
In a few lines:
as §1

For a further assay, the target named is T7, ETV3L (Homo sapiens, UniProt Q6ZN32 1-361).
T7 sequence: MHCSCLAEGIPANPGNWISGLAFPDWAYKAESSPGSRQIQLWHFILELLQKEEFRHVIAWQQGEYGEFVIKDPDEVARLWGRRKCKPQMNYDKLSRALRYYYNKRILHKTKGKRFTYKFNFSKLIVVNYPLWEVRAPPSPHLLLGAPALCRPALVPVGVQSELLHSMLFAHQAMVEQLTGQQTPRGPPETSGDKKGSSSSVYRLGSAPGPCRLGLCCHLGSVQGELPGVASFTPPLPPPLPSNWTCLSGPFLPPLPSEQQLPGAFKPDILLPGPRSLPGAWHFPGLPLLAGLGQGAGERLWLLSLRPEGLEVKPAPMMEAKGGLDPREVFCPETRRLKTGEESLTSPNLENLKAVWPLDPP
In a few lines:
as §1

The target of the next assay is T8, ETS2 (Homo sapiens, UniProt P15036 1-469).
T8 sequence: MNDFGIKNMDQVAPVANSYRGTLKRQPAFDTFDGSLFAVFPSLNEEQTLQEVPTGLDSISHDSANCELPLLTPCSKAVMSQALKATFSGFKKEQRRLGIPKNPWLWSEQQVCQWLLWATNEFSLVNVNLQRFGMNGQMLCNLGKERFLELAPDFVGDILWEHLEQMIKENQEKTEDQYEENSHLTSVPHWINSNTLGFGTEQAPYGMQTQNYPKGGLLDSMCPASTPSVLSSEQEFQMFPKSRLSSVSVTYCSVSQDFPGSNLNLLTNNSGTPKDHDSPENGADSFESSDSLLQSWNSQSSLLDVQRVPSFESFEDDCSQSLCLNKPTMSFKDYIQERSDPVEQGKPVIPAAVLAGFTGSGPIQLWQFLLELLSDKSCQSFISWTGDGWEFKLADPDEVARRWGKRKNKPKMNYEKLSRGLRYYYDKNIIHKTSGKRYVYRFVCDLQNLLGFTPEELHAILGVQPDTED
In a few lines:
as §1

For a further assay, the target named is T9, SPDEF (Homo sapiens, UniProt O95238 1-335).
T9 sequence: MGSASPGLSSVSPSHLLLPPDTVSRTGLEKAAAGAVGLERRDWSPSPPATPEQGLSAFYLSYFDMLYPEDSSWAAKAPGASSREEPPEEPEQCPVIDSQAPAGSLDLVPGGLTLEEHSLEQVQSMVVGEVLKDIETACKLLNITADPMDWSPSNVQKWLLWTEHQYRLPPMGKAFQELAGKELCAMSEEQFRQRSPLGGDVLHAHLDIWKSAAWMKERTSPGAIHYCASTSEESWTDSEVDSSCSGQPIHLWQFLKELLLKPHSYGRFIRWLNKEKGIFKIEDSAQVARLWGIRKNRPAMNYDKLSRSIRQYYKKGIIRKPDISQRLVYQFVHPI
In a few lines: as §1

The next assay addresses T10, ETV7 (Homo sapiens, UniProt Q9Y603 1-341).
T10 sequence: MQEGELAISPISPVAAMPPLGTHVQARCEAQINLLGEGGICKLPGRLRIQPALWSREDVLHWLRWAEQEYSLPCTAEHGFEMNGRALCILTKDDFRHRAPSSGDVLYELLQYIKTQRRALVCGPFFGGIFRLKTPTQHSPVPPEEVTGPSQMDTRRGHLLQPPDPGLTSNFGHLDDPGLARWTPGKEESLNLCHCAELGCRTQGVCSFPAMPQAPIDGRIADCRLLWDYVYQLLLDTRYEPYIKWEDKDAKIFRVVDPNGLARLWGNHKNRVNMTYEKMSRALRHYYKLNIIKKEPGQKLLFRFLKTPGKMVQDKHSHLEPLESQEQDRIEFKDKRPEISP
Summed up: as §1

The next assay concerns the target T11, ETV3 (Homo sapiens, UniProt P41162-2 1-143).
T11 sequence: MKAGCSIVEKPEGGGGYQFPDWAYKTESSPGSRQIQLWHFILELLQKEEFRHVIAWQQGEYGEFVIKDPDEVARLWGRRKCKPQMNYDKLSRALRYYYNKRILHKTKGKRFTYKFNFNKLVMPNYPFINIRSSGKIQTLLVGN
Summed up:
as §1

Another assay deals with ETV6 (Homo sapiens, UniProt P41212 1-452). In a few lines: as §1
Sequence of ETV6 (P41212 whole entry): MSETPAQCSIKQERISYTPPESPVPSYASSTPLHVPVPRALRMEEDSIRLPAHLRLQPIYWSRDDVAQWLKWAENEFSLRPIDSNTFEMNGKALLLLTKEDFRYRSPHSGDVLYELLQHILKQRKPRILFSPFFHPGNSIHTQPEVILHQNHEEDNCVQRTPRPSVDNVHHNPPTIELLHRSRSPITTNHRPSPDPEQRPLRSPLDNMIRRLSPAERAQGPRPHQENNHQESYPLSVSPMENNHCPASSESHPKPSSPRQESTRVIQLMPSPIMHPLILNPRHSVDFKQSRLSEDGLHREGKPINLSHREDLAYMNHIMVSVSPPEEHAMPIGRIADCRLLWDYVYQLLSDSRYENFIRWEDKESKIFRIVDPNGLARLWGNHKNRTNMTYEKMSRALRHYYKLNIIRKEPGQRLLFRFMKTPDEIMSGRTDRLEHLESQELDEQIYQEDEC

Sequence of ETV5 (P41161 whole entry): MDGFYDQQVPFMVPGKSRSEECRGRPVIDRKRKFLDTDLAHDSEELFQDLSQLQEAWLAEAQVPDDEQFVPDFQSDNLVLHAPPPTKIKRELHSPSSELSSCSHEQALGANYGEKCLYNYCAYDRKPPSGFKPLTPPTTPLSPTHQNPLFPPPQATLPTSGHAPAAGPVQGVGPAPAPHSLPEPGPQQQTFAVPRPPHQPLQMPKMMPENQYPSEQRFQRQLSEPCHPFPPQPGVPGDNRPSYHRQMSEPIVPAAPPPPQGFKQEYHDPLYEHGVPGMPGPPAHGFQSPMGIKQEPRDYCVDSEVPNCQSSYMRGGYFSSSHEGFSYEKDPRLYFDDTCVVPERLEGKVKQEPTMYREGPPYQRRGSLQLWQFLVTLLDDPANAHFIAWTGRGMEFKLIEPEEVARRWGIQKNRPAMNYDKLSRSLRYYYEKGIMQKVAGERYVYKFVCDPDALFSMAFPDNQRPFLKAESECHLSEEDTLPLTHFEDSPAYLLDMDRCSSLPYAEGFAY
Sequence of SPIB (Q01892 whole entry): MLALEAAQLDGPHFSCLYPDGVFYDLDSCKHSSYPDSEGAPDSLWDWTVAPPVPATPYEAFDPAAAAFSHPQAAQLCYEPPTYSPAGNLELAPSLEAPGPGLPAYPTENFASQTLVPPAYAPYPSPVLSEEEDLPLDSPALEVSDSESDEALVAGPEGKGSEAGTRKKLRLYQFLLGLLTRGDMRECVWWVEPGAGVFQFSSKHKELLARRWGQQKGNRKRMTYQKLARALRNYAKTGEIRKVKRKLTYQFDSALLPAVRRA
Sequence of ELF1 (P32519 whole entry): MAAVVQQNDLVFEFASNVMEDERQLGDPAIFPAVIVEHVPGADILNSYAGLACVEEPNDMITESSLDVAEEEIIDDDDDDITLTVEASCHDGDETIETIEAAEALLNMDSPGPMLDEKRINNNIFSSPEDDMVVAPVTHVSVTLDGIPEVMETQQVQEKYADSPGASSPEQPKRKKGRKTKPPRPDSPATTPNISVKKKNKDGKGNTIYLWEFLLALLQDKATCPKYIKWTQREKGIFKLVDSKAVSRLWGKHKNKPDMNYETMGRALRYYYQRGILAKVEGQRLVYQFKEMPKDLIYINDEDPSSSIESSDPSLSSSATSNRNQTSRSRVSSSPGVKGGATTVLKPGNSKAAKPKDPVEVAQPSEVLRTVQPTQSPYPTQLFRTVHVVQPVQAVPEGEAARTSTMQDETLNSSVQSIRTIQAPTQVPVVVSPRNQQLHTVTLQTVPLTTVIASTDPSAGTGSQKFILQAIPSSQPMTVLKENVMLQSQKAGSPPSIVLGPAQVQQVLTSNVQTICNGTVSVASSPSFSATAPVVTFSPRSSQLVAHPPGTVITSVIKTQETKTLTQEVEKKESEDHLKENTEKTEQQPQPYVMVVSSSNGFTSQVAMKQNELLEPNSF

Take TGGCTG: the binding signal in the assay with ERG is 1.04 fold enrichment (6-mer frequency, TF over GST control); with ELF1, 1.06 fold enrichment (6-mer frequency, TF over GST control); in the assay with EHF, 1.23 fold enrichment (6-mer frequency, TF over GST control); in the assay with SPI1, 1.02 fold enrichment (6-mer frequency, TF over GST control); with SPIB, 1.01 fold enrichment (6-mer frequency, TF over GST control); in the assay with FEV, 1.04 fold enrichment (6-mer frequency, TF over GST control). Further, the binding signal was 1.08 fold enrichment (6-mer frequency, TF over GST control) with ETV5; 1.24 fold enrichment (6-mer frequency, TF over GST control) in the assay with ELK4; 1.26 fold enrichment (6-mer frequency, TF over GST control) with ETV2; 1.17 fold enrichment (6-mer frequency, TF over GST control) in the assay with ERF; 1.09 fold enrichment (6-mer frequency, TF over GST control) with ETV3L; 1.05 fold enrichment (6-mer frequency, TF over GST control) in the assay with ETS2. The binding signal in the assay with SPDEF is 1.01 fold enrichment (6-mer frequency, TF over GST control); in the assay with ETV7, 1.07 fold enrichment (6-mer frequency, TF over GST control); in the assay with ETV3, 1 fold enrichment (6-mer frequency, TF over GST control); with ETV6, 1.02 fold enrichment (6-mer frequency, TF over GST control).
